High-throughput results deposited in PubChem by National Center for Advancing Translational Sciences (NCATS).
MCF10A rerep: A quantitative high throughput screen for small molecules that induce DNA re-replication in MCF 10a normal breast cells; MCF 10A DNA re-replication, Hoechst nuclear intensity, 48 h; Potency, µM (top dose mostly 46.1 µM), for inactives: top-dose activity, positive = re-replication, most hits filed as activators; actives 2.9% (n = 350,000); further: potency means the concentration at half of the fitted maximal effect; % of control where 0% means no effect; nearly all actives have a fitted effect of over 50% in size
KB-3-1 tox: qHTS assay for MDR1-selective chemotherapeutics: Primary screen using the parental adenocarcinoma cell KB-3-1; KB-3-1 viability, CellTiter-Glo ATP luminescence, 72 h; Potency, µM (highest dose often 46.1 µM), usual class: cytotoxic; actives 1.4% (n = 400,000); AID 1347075, 2019; further: potency means the concentration at half of the fitted maximal effect; on the % scale 0 is the no-effect control and ±100 the full control effect; nearly all actives have a fitted effect of over 60% in size
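Multi-concentration cytotoxicity screen in KB-3-1 cells grown in DMEM lacking phenol red with 10% FBS. After 72 h at 37 °C with compound, ATP-dependent luminescence was recorded.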
SW480 rerep: A quantitative high throughput screen for small molecules that induce DNA re-replication in SW480 colon adenocarcinoma cells | AID 624297, 2012 | Potency, µM (doses to about 46.1 µM), inactives show at the highest dose re-replication activation, actives largely listed as activators | actives 1.8% (n = 340,000) | SW480 DNA re-replication, Hoechst DNA content imaging, 48 h; further: potency means the concentration at half of the fitted maximal effect; % of control where 0% means no effect; nearly all actives have a fitted effect of over 55% in size
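Image-based read-out: total Hoechst fluorescence of nuclei (405 nm excitation, 500-530 nm emission), with hits raising the fraction of high-intensity nuclei. SW480 colon cells incubated 48 hr with compounds at 37 C.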
KB-V1 cytotox: qHTS assay for MDR1-selective chemotherapeutics: Primary screen using the drug-selected MDR subline cells KB-V1; actives 3.4% (n = 400,000); Potency, µM (top dose mostly 46.1 µM), most hits filed as cytotoxic; AID 1347076, 2019; KB-V1 MDR cells viability, CellTiter-Glo, 72 h; further: potency means the concentration at half of the fitted maximal effect; on the % scale 0 is the no-effect control and ±100 the full control effect; nearly all actives have a fitted effect of over 60% in size
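KB-V1 cells (P-gp-expressing MDR subline of KB-3-1) in phenol-red-free DMEM with 10% FBS were exposed to library compounds over a concentration series for 72 h at 37 degrees C. Viability read by CellTiter-Glo luminescence; concentration-effect curves fitted after normalization.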
IL-1B inflam inh: qHTS for Inhibitors of Inflammasome Signaling: IL-1-beta AlphaLISA Primary Screen; AID 743279, 2014; actives 4.7% (n = 360,000); THP-1 LPS/ATP IL-1B secretion, AlphaLISA, 16 h; active compounds read low; activity change, % at 57.5 µM; in the data active means activity change below about -50%; inconclusive means mostly about -30% to -49%; further: on the % scale 0 is the no-effect control and ±100 the full control effect
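THP-1 cells pretreated 1 hr with compounds (up to 57.5 uM final), then stimulated with LPS (250 ng/mL final) plus ATP (1.25 mM final); secreted IL-1B measured by AlphaLISA after 16 hr, decreased signal indicating inhibition.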
An asterisk follows results filed as active; i = inactive; ? = inconclusive; . = not tested or not shown; [ ] = dose if it differs, or a comment. Only some compounds are listed: those with a hit (about 9.9% of all), similar ones and a draw of the others. Unless noted, the call rests on the fitted dose curve; in most records, active means well fitted curve in the direction sought with a large enough effect; inconclusive means small, poorly fitted or top-dose-only effect, or another doubt; inactive means no such curve, though single readings can be large; an effect the other way counts as inactive or inconclusive.

SMILES	MCF10A rerep	KB-3-1 tox	SW480 rerep	KB-V1 cytotox	IL-1B inflam inh
COc1ccc2cc3cc(C(=O)NCCCN4CCOCC4)oc3nc2c1	-17%	?	3%	i	-9
Cc1ccc(C)c(NC(=O)CN2CCSc3ccc(S(=O)(=O)N4CCCC4)cc32)c1	.	i	.	?	.
CCCNC(=O)c1cc2c(c(-c3cccc(-c4ccccc4F)c3)n1)[C@H](CCO)N(C(=O)CC1CC1)C2	.	?	.	?	-12
O=C(Nc1ccc(F)cc1)c1ccc2c(c1)NC(=O)c1ccccc1S2	.	?	.	i	.
O=C(NC(c1ccccc1)c1ccccc1)C1(c2cccs2)CCOCC1	0%	i	0%	5.2µM*	20
NNC(=O)CS(=O)(=O)c1ccc(Cl)cc1	-1%	i	8%	i	2
CC(=O)N1CCC2(CC1)C/C(=N\NC(=S)Nc1ccccc1C)c1cc(O)ccc1O2	-6%	i	-4%	?	0
O=C(CC[C@H]1O[C@@H](n2ccc(=O)[nH]c2=O)[C@H](O)[C@@H]1O)N[C@H](Cc1ccccc1)C(=O)NCc1cccs1	.	i	.	i	4
O=C(Nc1ccncc1)c1ccc2c(c1)OCCO2	-1%	?	-9%	?	2
COc1cc([N+](=O)[O-])cc(/C=N/NC(=O)c2ccc(C)nc2)c1O	15µM*	?	.	?	0
CN(/N=C/c1ccc(Br)o1)C1=NS(=O)(=O)c2ccccc21	23µM*	i	?	i	-7
CCOCCOC(=O)C1=C(C)Nc2ccc(C)cc2S1	-2%	i	0%	13µM*	11
Cc1nc2cc(NC(=O)c3ccc(S(=O)(=O)N(C)c4ccccc4)cc3)ccc2o1	15%	?	-10%	?	-56*
CN(C)c1ncnc2c1ccn2C1OC(CO)C(O)C1O (stereo not given)	2.3µM*	0.82µM*	15µM*	?	-29
COc1ccc(NCc2nc3ccccc3n2CCOc2ccccc2)cc1	?	?	2%	2.3µM*	-114*
O=C1C(=Cc2ccccc2[N+](=O)[O-])Cc2ccccc21	.	i	.	?	-103*
Cc1ccc(C(=O)CSc2nnc(-c3ccco3)n2Cc2ccccc2)cc1	13%	21µM*	2%	?	?
COc1ccc(CN2CCN(Cc3ccc(C(F)(F)F)cc3)CC2)c(OC)c1	3%	i	16µM*	i	-24
O=C(NCc1cn(-c2ccccc2)nc1-c1ccc(F)cc1)c1cccc([N+](=O)[O-])c1	3%	i	?	?	-75*
S=C(Nc1cccc(Cl)c1Cl)N1CCC2(CC1)OCCO2	0%	i	-3%	i	9
O=C(CN1c2ccccc2Sc2ccccc21)NNC(=O)Nc1ccc(Cl)c(Cl)c1	16µM*	i	?	i	-92*
CCN(CC(=O)NCCc1ccc(S(N)(=O)=O)cc1)Cc1ccccc1	1%	i	6%	?	-2
CCN1c2ccccc2-n2cccc2C12CCN(C(=O)Nc1ccccc1Br)CC2	.	i	.	i	.
N#CC1=C(N)N2C(=C(C#N)C1c1cccc(Br)c1)Nc1ccccc12 (stereo not given)	21µM*	?	15µM*	5.8µM*	-119*
COc1ccc(-n2nnnc2C(c2ccccc2)N2CCN(C/C=C/c3ccccc3)CC2)cc1 (stereo not given)	.	i	.	?	-55*
SMILES	MCF10A rerep	KB-3-1 tox	SW480 rerep	KB-V1 cytotox	IL-1B inflam inh
NC(=O)c1ccc(NC(=O)CCc2nc3ccccc3s2)cc1	2%	i	1%	?	30
CCCCc1c(-c2ccccc2OC)ncn1Cc1ccc(Cl)cc1	.	?	.	21µM*	?
O=C1C(Cl)=C(NCCc2ccccc2)C(=O)c2ccccc21	?	?	5.2µM*	?	?
Cc1ccc(CC(=O)NNC(=O)c2cccs2)cc1C	-5%	i	-722%	i	13
CCCOP(=O)(OCCC)c1c([N+](=O)[O-])cc(C(F)(F)F)cc1[N+](=O)[O-]	?	?	18µM*	?	-73*
O=C(COc1ccc(Br)cc1CNCCc1ccccc1)NCc1ccccc1	?	i	?	i	?
CCOC(=O)/C(=N\Nc1ccccc1)S(=O)(=O)c1ccccc1	20%	i	2%	i	-10
Cc1ccc(NC(=O)c2cc3c([nH]c2=O)CC(c2ccccc2)CC3=O)cc1 (stereo not given)	.	?	.	i	.
Cn1nc(C(C)(C)C)cc1C(=O)N1CCCC(c2cc(C(=O)Nc3ccccc3Cl)no2)C1 (stereo not given)	.	i	.	?	-20
NS(=O)(=O)c1cccc(NC(=O)COC(=O)Cc2n[nH]c(=O)c3ccccc23)c1	1%	i	-8%	i	49
Cc1cc(=O)[nH]c(SCC(=O)C23CC4CC(CC(C4)C2)C3)c1C#N	?	?	?	6.5µM*	?
C[C@H](NC(=O)c1nc[nH]c1C(=O)N1CCNCC1)C(=O)OCc1ccccc1	3%	i	1%[9.22 µM]	i	16
COc1ccc(-c2noc(CN(C(=O)Cc3ccc(C)cc3)C(C)C)n2)cc1	.	i	.	i	.
Cc1ccc(NC(=O)Cn2cc(C=O)c3ccccc32)cc1	29%	i	15µM*	i	65
Cc1ccc2oc(/N=C(\N)NC(=O)C3CC3)nc2c1	?	?	9.2µM*	5.2µM*	-20
Cc1ccccc1CSCCNC(=O)CN(c1ccccc1)S(=O)(=O)N(C)C	.	?	.	16µM*	.
CN(C)CCNC(=O)COc1ccc(C23CC4CC(CC(C4)C2)C3)cc1	16µM*	?	?	i	-59*
